# Columns and labels:
# Assay in all cases: PBM binding z-score (relative to random genomic background probes); higher = stronger binding; sequences stand for … in GC…GCGATTGACAGCGTAGAATGAAGG
# [1] = system: FXR:RXRa (NR concentration 270 nM, RXRa partner concentration 90 nM)
# Outline: (§1)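 Probes were double-stranded and carried 34-nt variable regions with direct-repeat seeds, single-nucleotide variants, half-site ablations and random human genomic background sequences, printed on custom Agilent 4×180K protein-binding microarrays. Arrays were incubated 1 h with ligand-free nuclear receptor dimers in PBS pH 7.4, 2% milk, 0.02% Triton X-100, 1 mM DTT, 0.2 mg/mL BSA and 0.4 mg/ml salmon testes DNA. Antibodies against each partner (one per run) detected binding, and scanned fluorescence was regression-normalized. Binding z-scores use the random background probes as reference.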
# [2] = system: LXRa:RXRa (NR concentration 270 nM, RXRa partner concentration 90 nM)
# Outline: as §1
# [3] = system: LXRa homodimer (NR concentration 270 nM)
# Outline: as §1
# [4] = system: LXRb:RXRa (NR concentration 270 nM, RXRa partner concentration 90 nM)
# Outline: as §1
# [5] = system: LXRb homodimer (NR concentration 270 nM)
# Outline: as §1
# [6] = system: PPARa:RXRa (NR concentration 270 nM, RXRa partner concentration 90 nM)
# Outline: as §1
# [7] = system: PPARg:RXRa (NR concentration 180 nM, RXRa partner concentration 90 nM)
# Outline: as §1
# [8] = system: PPARg:RXRa 270nM:90nM, anti-RXR (NR concentration 270 nM, RXRa partner concentration 90 nM)
# Outline: as §1
# [9] = system: PPARg:RXRa 30nM:10nM, anti-RXR (NR concentration 30 nM, RXRa partner concentration 10 nM)
# Outline: as §1
# [10] = system: PPARg:RXRa 90nM:30nM, anti-RXR (NR concentration 90 nM, RXRa partner concentration 30 nM)
# Outline: as §1
# [11] = system: PPARg:RXRa DBDmut IVT, anti-RXR (DBD mutation: RXRa K156A/R161A, NR concentration 270 nM, RXRa partner concentration 90 nM)
# Outline: as §1
# [12] = system: PPARg:RXRa IVT, anti-PPARg (NR concentration 270 nM, RXRa partner concentration 90 nM)
# Outline: as §1
# [13] = system: PPARg DBDmut:RXRa IVT, anti-PPARg (DBD mutation: PPARg1 K132A/R137A, NR concentration 270 nM, RXRa partner concentration 90 nM)
# Outline: as §1
# [14] = system: PPARg DBDmut IVT, anti-PPARg (DBD mutation: PPARg1 K132A/R137A, NR concentration 270 nM)
# Outline: as §1
# [15] = system: PPARg homodimer (NR concentration 180 nM)
# Outline: as §1
# [16] = system: PXR:RXRa (NR concentration 270 nM, RXRa partner concentration 90 nM)
# Outline: as §1
# [17] = system: PXR homodimer (NR concentration 270 nM)
# Outline: as §1
# [18] = system: RARa:RXR (NR concentration 270 nM, RXRa partner concentration 90 nM)
# Outline: as §1
# [19] = system: RARa homodimer (NR concentration 270 nM)
# Outline: as §1
# [20] = system: RARb:RXRa (NR concentration 270 nM, RXRa partner concentration 90 nM)
# Outline: as §1
Sequence,PBM binding z-score [1],PBM binding z-score [2],PBM binding z-score [3],PBM binding z-score [4],PBM binding z-score [5],PBM binding z-score [6],PBM binding z-score [7],PBM binding z-score [8],PBM binding z-score [9],PBM binding z-score [10],PBM binding z-score [11],PBM binding z-score [12],PBM binding z-score [13],PBM binding z-score [14],PBM binding z-score [15],PBM binding z-score [16],PBM binding z-score [17],PBM binding z-score [18],PBM binding z-score [19],PBM binding z-score [20]
ACTAGTTGGTCAGCTGAGGCCACACACAATTCGG,0.531,-0.313,-0.2,-0.129,-0.143,-0.0104,0.761,-0.157,-0.382,-0.207,0.674,0.964,0.862,0.728,0.0249,1.11,-0.242,1,-0.472,1.13
TCTTGTAGATCAACAGTAGGTTAAGAAAGATCGA,0.361,0.659,0.0852,0.659,-0.18,1.13,0.249,1.49,2.78,2.39,2.46,1.72,0.934,0.698,0.243,0.284,-0.303,0.504,0.265,0.132
TCTTGTAGATCACCAGGTTAAGAAAGCTGGCCAA,0.657,0.602,-0.148,0.696,0.00375,1.47,0.304,2.21,3.04,2.67,2.51,1.98,-0.0157,0.181,0.18,0.513,-0.16,0.889,0.399,0.639
CCTACTTGGCCATTCAGAGGTCATTGATCATATG,3.12,4.37,6.52,4.31,1.21,3.83,0.976,2.46,0.88,1.77,1.47,1.52,1.11,0.893,2.19,4.93,1.5,4.54,1.18,3.13
GGAACGAGGGCATTCGAGTTGATAGCCTGGCGAT,0.904,1.66,-0.751,0.0314,-0.65,1.42,0.665,0.992,-0.34,0.776,3.64,2.1,-0.256,-0.793,-0.188,4.04,1.57,1.58,-0.598,1.82
GCTAGTTGGTCAGTAAAAGGCCACACACCGGTCG,-0.0469,-0.0882,-0.17,-0.23,-0.629,0.0643,0.521,0.122,-0.368,0.378,-0.0753,0.216,-0.775,-1.15,0.58,-0.0291,-0.108,0.345,-0.305,1.42
CTCGAAAGGTCGTGCTAAGGTGAGTATACCAAAC,5.5,4.12,0.337,3.46,0.12,5.03,3.4,4.54,1.67,3.46,0.626,2.19,0.542,0.415,2.51,3.71,0.449,5.09,0.258,4.05
ATCGAAAGGTCGAGGTGAGCATAGAGAAAGGGAA,4.16,3.42,-0.0507,2.7,0.363,4.61,3.46,3.8,1.66,2.84,0.593,2.74,0.675,0.756,1.39,2.2,-0.0822,3.17,0.169,4.27
GCAGCTAGGTCAGGTTGGTCAGCTAACGGGTACG,1.03,0.422,-0.282,-0.023,-0.983,1.2,0.443,0.714,-0.586,-0.0508,2.64,2.05,-0.736,-1.04,0.817,-0.0764,-0.615,0.573,0.479,3.28
ATCGAAAGGTCGAGGTGAGTAAAGAGAAAGGGAA,4.14,3.26,0.0324,2.59,0.664,4.57,3.27,3.83,1.09,2.5,0.198,1.99,1.11,0.693,1.75,2,0.184,2.88,0.627,3.95
TCATATAGGGAAAAGGTGAAAGTCGGTGTGGTAA,1.4,1.47,0.577,1.64,0.109,4.56,7.27,7.61,6.66,8.2,3.91,3.56,0.616,0.751,1.68,1.21,0.873,2.17,1.17,1.9
CGTCCAAGGTCAGCAGGTCAGTGATAGCGACGTG,5.6,3.86,0.399,2.59,-0.265,4.52,4.13,4.45,1.15,3.05,3.28,3.76,-0.113,-0.161,2.53,3.41,0.512,4.49,1.26,5.45
TAGCCTTGGTCATTCAGGGGCCAGTATAGAAAGC,-0.269,-0.328,-0.573,0.134,-0.26,0.0582,-0.0299,-0.0721,-0.509,-0.279,-0.687,0.278,-0.367,-0.339,-0.308,0.0515,-0.437,0.596,-0.818,1.44
TCGAGTTGGTTAGGGGCATTCAGAATGGCGTCGA,0.222,0.121,-0.233,0.793,-0.112,0.575,-0.307,0.595,0.687,0.343,0.816,-0.123,-0.765,-0.477,0.182,1.14,2.82,0.232,0.104,0.514

# Reference: the supplement of paper PMC6555819
